The values below come from paper PMC11006913.

Positions count from the first letter of the chain named.

Common to all, as to assay: PBM; 200 nM protein, PBS
Common to all, as to conditions: dsDNA, one strand shown

In assay [1] the target is PRRX1 (Homo sapiens, UniProt P54821 80-166, F113S).
Assay [2] has as its target PROP1 (Homo sapiens, UniProt O75360 56-141).
For assay [3], the target named is PROP1 (Homo sapiens, UniProt O75360 56-141, R99H).
Assay [4] addresses PROP1 (Homo sapiens, UniProt O75360 56-141, F88S).
For assay [5], the target named is PRRX1 (Homo sapiens, UniProt P54821 80-166).
Assay [6] has as its target CRX (Homo sapiens, UniProt O43186 26-111, R41L).
The target in assay [7] is MSX2 (Homo sapiens, UniProt P35548 130-214, R199I).
Assay [8] has as its target MSX2 (Homo sapiens, UniProt P35548 130-214).
For assay [9], the target named is MSX2 (Homo sapiens, UniProt P35548 130-214, F161Y).
Assay [10] addresses HOXA2 (Homo sapiens, UniProt O43364 129-215, R185T).
Assay [11] has as its target HOXA2 (Homo sapiens, UniProt O43364 129-215, R185K).
Assay [12] concerns the target HOXA2 (Homo sapiens, UniProt O43364 129-215, Y150S).
Assay [13] deals with HOXA2 (Homo sapiens, UniProt O43364 129-215).
Assay [14] concerns the target T1, NKX2-6 (Homo sapiens, UniProt A6NCS4 118-204, R150C).
T1 sequence: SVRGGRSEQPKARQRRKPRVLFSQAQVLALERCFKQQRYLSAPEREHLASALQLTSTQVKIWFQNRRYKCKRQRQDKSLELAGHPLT

The target of assay [15] is ALX1 (Homo sapiens, UniProt Q15699 118-204, L144R).
Assay [16] deals with HESX1 (Homo sapiens, UniProt Q9UBX0 95-180, R109Q).
The target of assay [17] is ALX3 (Homo sapiens, UniProt O95076 139-225, L168V).
Assay [18] deals with HESX1 (Homo sapiens, UniProt Q9UBX0 95-180, F115L).
Assay [19] addresses T2, NKX2-6 (Homo sapiens, UniProt A6NCS4 118-204).
T2 sequence: T1 sequence with C33R

Assay [20] has as its target T3, NKX2-6 (Homo sapiens, UniProt A6NCS4 118-204, F151L).
T3 sequence: T1 sequence with C33R, F34L

Chain of MSX2 (Homo sapiens, UniProt P35548 130-214, R199I) (P35548 130-214 R199I): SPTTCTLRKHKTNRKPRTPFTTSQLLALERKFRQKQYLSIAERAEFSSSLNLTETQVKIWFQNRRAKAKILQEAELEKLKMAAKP
Chain of PRRX1 (Homo sapiens, UniProt P54821 80-166, F113S) (P54821 80-166 F113S): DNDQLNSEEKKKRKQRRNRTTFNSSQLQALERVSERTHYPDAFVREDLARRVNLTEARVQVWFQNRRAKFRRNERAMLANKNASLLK
Chain of PRRX1 (Homo sapiens, UniProt P54821 80-166) (P54821 80-166): as the sequence (P54821 80-166 F113S) above, with S34F counted along it
Chain of MSX2 (Homo sapiens, UniProt P35548 130-214) (P35548 130-214): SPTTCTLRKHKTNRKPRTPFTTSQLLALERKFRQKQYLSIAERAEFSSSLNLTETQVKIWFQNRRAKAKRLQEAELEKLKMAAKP
Chain of HOXA2 (Homo sapiens, UniProt O43364 129-215, R185T) (O43364 129-215 R185T): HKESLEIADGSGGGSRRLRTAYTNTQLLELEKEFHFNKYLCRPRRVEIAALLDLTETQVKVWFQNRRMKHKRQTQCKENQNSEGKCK
Chain of PROP1 (Homo sapiens, UniProt O75360 56-141) (O75360 56-141): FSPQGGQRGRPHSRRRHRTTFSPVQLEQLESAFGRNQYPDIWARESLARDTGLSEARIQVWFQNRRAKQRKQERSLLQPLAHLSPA
Chain of MSX2 (Homo sapiens, UniProt P35548 130-214, F161Y) (P35548 130-214 F161Y): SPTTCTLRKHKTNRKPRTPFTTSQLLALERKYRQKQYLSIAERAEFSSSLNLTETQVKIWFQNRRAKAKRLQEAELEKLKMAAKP
Chain of PROP1 (Homo sapiens, UniProt O75360 56-141, R99H) (O75360 56-141 R99H): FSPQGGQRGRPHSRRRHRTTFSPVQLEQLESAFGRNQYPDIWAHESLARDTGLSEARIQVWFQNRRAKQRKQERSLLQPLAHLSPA
Chain of PROP1 (Homo sapiens, UniProt O75360 56-141, F88S) (O75360 56-141 F88S): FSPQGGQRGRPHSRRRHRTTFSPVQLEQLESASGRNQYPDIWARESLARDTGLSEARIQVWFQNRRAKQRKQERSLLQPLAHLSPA
Chain of ALX3 (O95076 139-225 L168V): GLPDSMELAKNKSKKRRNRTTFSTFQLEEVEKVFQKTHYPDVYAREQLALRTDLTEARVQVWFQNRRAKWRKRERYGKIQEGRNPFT
Chain of HESX1 (Homo sapiens, UniProt Q9UBX0 95-180, F115L) (Q9UBX0 95-180 F115L): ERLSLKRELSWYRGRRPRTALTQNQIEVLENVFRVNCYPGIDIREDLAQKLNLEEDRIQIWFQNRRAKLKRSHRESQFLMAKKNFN
Chain of HOXA2 (Homo sapiens, UniProt O43364 129-215, R185K) (O43364 129-215 R185K): as the sequence (O43364 129-215 R185T) above, with T57K counted along it
Chain of HOXA2 (Homo sapiens, UniProt O43364 129-215) (O43364 129-215): as the sequence (O43364 129-215 R185T) above, with T57R counted along it
Chain of ALX1 (Q15699 118-204 L144R): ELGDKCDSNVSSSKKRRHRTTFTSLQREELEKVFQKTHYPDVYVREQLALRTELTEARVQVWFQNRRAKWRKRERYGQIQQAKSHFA
Chain of HESX1 (Homo sapiens, UniProt Q9UBX0 95-180, R109Q) (Q9UBX0 95-180 R109Q): as the sequence (Q9UBX0 95-180 F115L) above, with R15Q, L21F counted along it
Chain of HOXA2 (Homo sapiens, UniProt O43364 129-215, Y150S) (O43364 129-215 Y150S): as the sequence (O43364 129-215 R185T) above, with Y22S, T57R counted along it
Chain of CRX (O43186 26-111 R41L): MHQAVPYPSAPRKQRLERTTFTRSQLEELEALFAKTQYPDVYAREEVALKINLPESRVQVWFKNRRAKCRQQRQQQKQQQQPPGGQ

For GAGCGGCC, the binding signal in assay [1] was 9.25 upbm affinity estimate (log intensity, higher = more binding, comparable within an allelic series); in [2] it was 6.83 upbm affinity estimate (log intensity, higher = more binding, comparable within an allelic series); in [3], 6.8 upbm affinity estimate (log intensity, higher = more binding, comparable within an allelic series); in assay [4], 6.52 upbm affinity estimate (log intensity, higher = more binding, comparable within an allelic series); in [5], 9.59 upbm affinity estimate (log intensity, higher = more binding, comparable within an allelic series).

Consider CTATAATC, for which the binding signal in [1] was 10.5 upbm affinity estimate (log intensity, higher = more binding, comparable within an allelic series); in assay [6], 12.5 upbm affinity estimate (log intensity, higher = more binding, comparable within an allelic series); in assay [5], 12.5 upbm affinity estimate (log intensity, higher = more binding, comparable within an allelic series).

CGACGGAA: the binding signal in assay [1] is 9.54 upbm affinity estimate (log intensity, higher = more binding, comparable within an allelic series); in [5] it was 9.34 upbm affinity estimate (log intensity, higher = more binding, comparable within an allelic series).

As for ACCCCGGG, the binding signal in assay [1] is 9.35 upbm affinity estimate (log intensity, higher = more binding, comparable within an allelic series); in assay [7], 9.55 upbm affinity estimate (log intensity, higher = more binding, comparable within an allelic series); in [8], 9.62 upbm affinity estimate (log intensity, higher = more binding, comparable within an allelic series); in assay [9], 9.67 upbm affinity estimate (log intensity, higher = more binding, comparable within an allelic series); in assay [5] it was 9.33 upbm affinity estimate (log intensity, higher = more binding, comparable within an allelic series).

ACTAATCA: the binding signal is 10.9 upbm affinity estimate (log intensity, higher = more binding, comparable within an allelic series) in assay [1]; 12.5 upbm affinity estimate (log intensity, higher = more binding, comparable within an allelic series) in assay [10]; 11.2 upbm affinity estimate (log intensity, higher = more binding, comparable within an allelic series) in assay [7]; 13.2 upbm affinity estimate (log intensity, higher = more binding, comparable within an allelic series) in assay [5].

As for ACGCCGGA, the binding signal in [1] was 9.29 upbm affinity estimate (log intensity, higher = more binding, comparable within an allelic series); in assay [10], 7.08 upbm affinity estimate (log intensity, higher = more binding, comparable within an allelic series); in assay [11], 10.3 upbm affinity estimate (log intensity, higher = more binding, comparable within an allelic series); in [12], 10.5 upbm affinity estimate (log intensity, higher = more binding, comparable within an allelic series); in assay [5] it was 9.34 upbm affinity estimate (log intensity, higher = more binding, comparable within an allelic series); in assay [13], 7.28 upbm affinity estimate (log intensity, higher = more binding, comparable within an allelic series).

As for CTTAATCA, the binding signal is 10.9 upbm affinity estimate (log intensity, higher = more binding, comparable within an allelic series) in assay [1]; 10.5 upbm affinity estimate (log intensity, higher = more binding, comparable within an allelic series) in [2]; 9.83 upbm affinity estimate (log intensity, higher = more binding, comparable within an allelic series) in assay [3]; 7.41 upbm affinity estimate (log intensity, higher = more binding, comparable within an allelic series) in [4]; 13 upbm affinity estimate (log intensity, higher = more binding, comparable within an allelic series) in [5].

CACGTGGC: the binding signal in assay [1] was 9.17 upbm affinity estimate (log intensity, higher = more binding, comparable within an allelic series); in assay [14], 9.61 upbm affinity estimate (log intensity, higher = more binding, comparable within an allelic series); in assay [5], 9.4 upbm affinity estimate (log intensity, higher = more binding, comparable within an allelic series).

With CCAAGACG, the binding signal in assay [1] is 9.45 upbm affinity estimate (log intensity, higher = more binding, comparable within an allelic series); in [5], 9.18 upbm affinity estimate (log intensity, higher = more binding, comparable within an allelic series).

With ACCGTGCG, the binding signal in assay [1] is 9.48 upbm affinity estimate (log intensity, higher = more binding, comparable within an allelic series); in assay [5], 9.43 upbm affinity estimate (log intensity, higher = more binding, comparable within an allelic series).

For the sequence AATTATTG, the binding signal in [1] is 11.1 upbm affinity estimate (log intensity, higher = more binding, comparable within an allelic series); in assay [7], 12.3 upbm affinity estimate (log intensity, higher = more binding, comparable within an allelic series); in assay [15], 11.1 upbm affinity estimate (log intensity, higher = more binding, comparable within an allelic series); in [8], 13.4 upbm affinity estimate (log intensity, higher = more binding, comparable within an allelic series); in [16] it was 8.57 upbm affinity estimate (log intensity, higher = more binding, comparable within an allelic series); in assay [17], 9.77 upbm affinity estimate (log intensity, higher = more binding, comparable within an allelic series). The binding signal in assay [9] was 13.1 upbm affinity estimate (log intensity, higher = more binding, comparable within an allelic series); in assay [18], 8.02 upbm affinity estimate (log intensity, higher = more binding, comparable within an allelic series).

As for AGACGAGC, the binding signal in [1] is 9.44 upbm affinity estimate (log intensity, higher = more binding, comparable within an allelic series); in assay [19] it was 9.38 upbm affinity estimate (log intensity, higher = more binding, comparable within an allelic series); in assay [20] it was 9.3 upbm affinity estimate (log intensity, higher = more binding, comparable within an allelic series); in assay [5] it was 9.6 upbm affinity estimate (log intensity, higher = more binding, comparable within an allelic series).
